# Experimental data: ChEMBL document CHEMBL1961873, “Compounds: GSK PKIS; Assays: Nanosyn kinase panel” (2012)
# Legend:
# [1] = tested on: Tyrosine-protein kinase ABL1 (Homo sapiens), P00519 [T315I]; conditions: at 1 µM
# [2] = tested on: Tyrosine-protein kinase ABL1 (Homo sapiens), P00519 [Y253F]; conditions: at 0.1 µM
# [3] = tested on: Tyrosine-protein kinase ABL1 (Homo sapiens), P00519 [Y253F]; conditions: at 1 µM
# [4] = molecular target: Tyrosine-protein kinase ABL1 (Homo sapiens) (UniProt P00519); conditions: at 0.1 µM
# [5] = molecular target: Tyrosine-protein kinase ABL1 (Homo sapiens) (UniProt P00519); conditions: at 1 µM
# [6] = molecular target: ALK tyrosine kinase receptor (Homo sapiens) (UniProt Q9UM73); conditions: at 0.1 µM
# [7] = molecular target: ALK tyrosine kinase receptor (Homo sapiens) (UniProt Q9UM73); conditions: at 1 µM
# [8] = molecular target: Tyrosine-protein kinase ABL2 (Homo sapiens) (UniProt P42684); conditions: at 0.1 µM
# [9] = molecular target: Tyrosine-protein kinase ABL2 (Homo sapiens) (UniProt P42684); conditions: at 1 µM
# [10] = molecular target: Tyrosine-protein kinase receptor UFO (Homo sapiens) (UniProt P30530); conditions: at 0.1 µM
# [11] = molecular target: Tyrosine-protein kinase receptor UFO (Homo sapiens) (UniProt P30530); conditions: at 1 µM
# [12] = molecular target: Tyrosine-protein kinase Blk (Homo sapiens) (UniProt P51451); conditions: at 0.1 µM
# [13] = molecular target: Tyrosine-protein kinase Blk (Homo sapiens) (UniProt P51451); conditions: at 1 µM
# [14] = molecular target: T1, Cytoplasmic tyrosine-protein kinase BMX (Homo sapiens) (UniProt P51813); conditions: at 0.1 µM
# T1 sequence (whole entry): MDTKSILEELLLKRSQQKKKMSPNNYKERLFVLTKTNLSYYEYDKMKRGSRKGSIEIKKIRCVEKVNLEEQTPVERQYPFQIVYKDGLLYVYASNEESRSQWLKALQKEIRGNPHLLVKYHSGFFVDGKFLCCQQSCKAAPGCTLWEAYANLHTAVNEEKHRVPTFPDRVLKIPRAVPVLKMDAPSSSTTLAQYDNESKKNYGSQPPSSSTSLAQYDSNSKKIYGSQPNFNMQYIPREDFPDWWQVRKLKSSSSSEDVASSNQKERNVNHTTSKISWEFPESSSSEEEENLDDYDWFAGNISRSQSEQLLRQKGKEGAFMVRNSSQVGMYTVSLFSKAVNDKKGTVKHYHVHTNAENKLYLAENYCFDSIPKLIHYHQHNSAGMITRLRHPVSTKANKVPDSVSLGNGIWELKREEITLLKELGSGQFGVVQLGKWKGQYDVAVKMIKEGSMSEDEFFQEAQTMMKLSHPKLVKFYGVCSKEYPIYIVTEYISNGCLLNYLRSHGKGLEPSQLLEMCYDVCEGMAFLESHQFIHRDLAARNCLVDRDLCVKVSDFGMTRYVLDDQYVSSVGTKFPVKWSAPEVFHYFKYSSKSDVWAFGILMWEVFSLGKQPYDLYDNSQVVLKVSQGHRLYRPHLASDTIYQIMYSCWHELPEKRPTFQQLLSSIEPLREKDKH
# [15] = molecular target: T1, Cytoplasmic tyrosine-protein kinase BMX (Homo sapiens); conditions: at 1 µM
# [16] = molecular target: Protein-tyrosine kinase 6 (Homo sapiens) (UniProt Q13882); conditions: at 0.1 µM
# [17] = molecular target: Protein-tyrosine kinase 6 (Homo sapiens) (UniProt Q13882); conditions: at 1 µM
# [18] = molecular target: Tyrosine-protein kinase BTK (Homo sapiens) (UniProt Q06187); conditions: at 0.1 µM
# [19] = molecular target: Tyrosine-protein kinase BTK (Homo sapiens) (UniProt Q06187); conditions: at 1 µM
# [20] = molecular target: Tyrosine-protein kinase CSK (Homo sapiens) (UniProt P41240); conditions: at 0.1 µM;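 note: value given is the averaged percent inhibition of CSK kinase activity, from the GSK PKIS kinase inhibitor set screening panel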
# Tyrosine-protein kinase CSK (Homo sapiens), sequence (P41240 2-450 limits assumed): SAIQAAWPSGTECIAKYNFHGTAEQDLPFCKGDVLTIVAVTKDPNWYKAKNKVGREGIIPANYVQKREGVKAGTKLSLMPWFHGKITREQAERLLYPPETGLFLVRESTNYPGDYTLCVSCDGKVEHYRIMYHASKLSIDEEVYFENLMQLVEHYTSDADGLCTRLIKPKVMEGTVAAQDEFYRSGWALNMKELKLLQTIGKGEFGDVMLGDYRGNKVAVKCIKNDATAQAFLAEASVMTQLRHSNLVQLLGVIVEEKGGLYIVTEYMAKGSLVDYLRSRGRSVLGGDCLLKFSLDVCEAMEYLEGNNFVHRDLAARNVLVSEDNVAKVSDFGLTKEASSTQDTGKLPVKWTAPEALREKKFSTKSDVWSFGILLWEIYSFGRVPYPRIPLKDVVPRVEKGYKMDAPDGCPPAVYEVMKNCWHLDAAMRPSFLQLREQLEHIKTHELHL
# Tyrosine-protein kinase BTK (Homo sapiens), sequence (Q06187 whole entry): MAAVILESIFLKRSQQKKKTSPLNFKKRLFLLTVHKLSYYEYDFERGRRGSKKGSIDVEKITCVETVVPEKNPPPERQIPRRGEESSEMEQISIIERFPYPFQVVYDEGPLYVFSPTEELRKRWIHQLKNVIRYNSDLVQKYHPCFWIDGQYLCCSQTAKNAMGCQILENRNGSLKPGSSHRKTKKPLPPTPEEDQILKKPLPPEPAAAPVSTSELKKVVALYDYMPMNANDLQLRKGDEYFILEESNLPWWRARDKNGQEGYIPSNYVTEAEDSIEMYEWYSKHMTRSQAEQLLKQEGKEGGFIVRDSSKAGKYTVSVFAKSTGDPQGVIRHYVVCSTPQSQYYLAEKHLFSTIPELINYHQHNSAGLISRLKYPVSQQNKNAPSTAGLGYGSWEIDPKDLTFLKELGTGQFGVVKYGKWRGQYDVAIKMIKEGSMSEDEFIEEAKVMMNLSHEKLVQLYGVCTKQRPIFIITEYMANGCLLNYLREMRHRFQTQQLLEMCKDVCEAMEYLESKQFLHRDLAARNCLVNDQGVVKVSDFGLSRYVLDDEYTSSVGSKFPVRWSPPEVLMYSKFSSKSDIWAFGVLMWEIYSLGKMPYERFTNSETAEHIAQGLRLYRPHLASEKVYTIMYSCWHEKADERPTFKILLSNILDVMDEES
# Tyrosine-protein kinase receptor UFO (Homo sapiens), sequence (P30530 whole entry): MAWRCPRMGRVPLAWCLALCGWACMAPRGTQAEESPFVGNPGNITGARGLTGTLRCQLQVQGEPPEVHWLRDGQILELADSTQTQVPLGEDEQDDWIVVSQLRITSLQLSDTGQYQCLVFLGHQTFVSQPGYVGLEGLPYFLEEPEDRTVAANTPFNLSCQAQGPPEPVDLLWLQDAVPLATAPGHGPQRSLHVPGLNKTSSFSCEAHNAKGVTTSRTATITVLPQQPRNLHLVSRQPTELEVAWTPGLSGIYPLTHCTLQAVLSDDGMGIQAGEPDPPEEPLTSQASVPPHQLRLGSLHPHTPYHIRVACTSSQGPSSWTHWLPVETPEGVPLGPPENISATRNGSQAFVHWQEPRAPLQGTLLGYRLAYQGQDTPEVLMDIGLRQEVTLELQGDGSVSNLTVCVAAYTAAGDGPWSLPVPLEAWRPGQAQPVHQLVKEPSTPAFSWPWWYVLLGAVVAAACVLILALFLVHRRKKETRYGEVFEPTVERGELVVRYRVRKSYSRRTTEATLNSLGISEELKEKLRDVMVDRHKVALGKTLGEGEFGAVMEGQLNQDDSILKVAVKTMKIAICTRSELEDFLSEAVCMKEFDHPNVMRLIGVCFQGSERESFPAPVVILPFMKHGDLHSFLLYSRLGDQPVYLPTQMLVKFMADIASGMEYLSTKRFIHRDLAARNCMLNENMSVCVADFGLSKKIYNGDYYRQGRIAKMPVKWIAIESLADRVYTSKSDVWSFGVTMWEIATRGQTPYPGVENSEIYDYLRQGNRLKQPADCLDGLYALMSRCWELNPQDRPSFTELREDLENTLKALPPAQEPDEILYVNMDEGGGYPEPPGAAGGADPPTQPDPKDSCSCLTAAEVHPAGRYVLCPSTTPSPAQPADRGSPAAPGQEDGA
# Tyrosine-protein kinase Blk (Homo sapiens), sequence (P51451 2-505 limits assumed): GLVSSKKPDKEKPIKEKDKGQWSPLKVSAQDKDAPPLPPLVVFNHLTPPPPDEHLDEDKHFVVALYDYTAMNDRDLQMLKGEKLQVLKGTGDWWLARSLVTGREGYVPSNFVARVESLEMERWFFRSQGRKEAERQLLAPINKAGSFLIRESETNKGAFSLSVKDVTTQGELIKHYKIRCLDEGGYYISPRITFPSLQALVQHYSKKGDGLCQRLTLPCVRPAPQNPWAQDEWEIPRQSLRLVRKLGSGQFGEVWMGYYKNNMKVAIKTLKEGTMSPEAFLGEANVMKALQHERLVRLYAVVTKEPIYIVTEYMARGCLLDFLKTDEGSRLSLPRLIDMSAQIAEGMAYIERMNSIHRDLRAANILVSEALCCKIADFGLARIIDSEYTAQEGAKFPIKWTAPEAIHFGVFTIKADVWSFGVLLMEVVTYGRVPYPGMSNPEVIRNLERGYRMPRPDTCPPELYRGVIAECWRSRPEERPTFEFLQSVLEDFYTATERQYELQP
# Protein-tyrosine kinase 6 (Homo sapiens), sequence (Q13882 whole entry, looked up): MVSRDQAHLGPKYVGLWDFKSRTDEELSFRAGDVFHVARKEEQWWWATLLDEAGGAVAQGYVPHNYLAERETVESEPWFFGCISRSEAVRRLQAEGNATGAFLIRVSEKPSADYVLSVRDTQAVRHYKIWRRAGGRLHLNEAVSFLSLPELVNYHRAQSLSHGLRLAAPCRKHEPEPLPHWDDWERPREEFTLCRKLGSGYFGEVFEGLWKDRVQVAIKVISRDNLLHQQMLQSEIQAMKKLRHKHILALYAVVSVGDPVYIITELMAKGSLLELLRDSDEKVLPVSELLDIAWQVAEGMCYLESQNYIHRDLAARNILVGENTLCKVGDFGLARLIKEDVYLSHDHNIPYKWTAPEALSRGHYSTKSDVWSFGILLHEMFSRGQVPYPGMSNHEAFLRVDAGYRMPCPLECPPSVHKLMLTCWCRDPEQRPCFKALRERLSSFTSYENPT
# ALK tyrosine kinase receptor (Homo sapiens), sequence (Q9UM73 19-1620 limits assumed): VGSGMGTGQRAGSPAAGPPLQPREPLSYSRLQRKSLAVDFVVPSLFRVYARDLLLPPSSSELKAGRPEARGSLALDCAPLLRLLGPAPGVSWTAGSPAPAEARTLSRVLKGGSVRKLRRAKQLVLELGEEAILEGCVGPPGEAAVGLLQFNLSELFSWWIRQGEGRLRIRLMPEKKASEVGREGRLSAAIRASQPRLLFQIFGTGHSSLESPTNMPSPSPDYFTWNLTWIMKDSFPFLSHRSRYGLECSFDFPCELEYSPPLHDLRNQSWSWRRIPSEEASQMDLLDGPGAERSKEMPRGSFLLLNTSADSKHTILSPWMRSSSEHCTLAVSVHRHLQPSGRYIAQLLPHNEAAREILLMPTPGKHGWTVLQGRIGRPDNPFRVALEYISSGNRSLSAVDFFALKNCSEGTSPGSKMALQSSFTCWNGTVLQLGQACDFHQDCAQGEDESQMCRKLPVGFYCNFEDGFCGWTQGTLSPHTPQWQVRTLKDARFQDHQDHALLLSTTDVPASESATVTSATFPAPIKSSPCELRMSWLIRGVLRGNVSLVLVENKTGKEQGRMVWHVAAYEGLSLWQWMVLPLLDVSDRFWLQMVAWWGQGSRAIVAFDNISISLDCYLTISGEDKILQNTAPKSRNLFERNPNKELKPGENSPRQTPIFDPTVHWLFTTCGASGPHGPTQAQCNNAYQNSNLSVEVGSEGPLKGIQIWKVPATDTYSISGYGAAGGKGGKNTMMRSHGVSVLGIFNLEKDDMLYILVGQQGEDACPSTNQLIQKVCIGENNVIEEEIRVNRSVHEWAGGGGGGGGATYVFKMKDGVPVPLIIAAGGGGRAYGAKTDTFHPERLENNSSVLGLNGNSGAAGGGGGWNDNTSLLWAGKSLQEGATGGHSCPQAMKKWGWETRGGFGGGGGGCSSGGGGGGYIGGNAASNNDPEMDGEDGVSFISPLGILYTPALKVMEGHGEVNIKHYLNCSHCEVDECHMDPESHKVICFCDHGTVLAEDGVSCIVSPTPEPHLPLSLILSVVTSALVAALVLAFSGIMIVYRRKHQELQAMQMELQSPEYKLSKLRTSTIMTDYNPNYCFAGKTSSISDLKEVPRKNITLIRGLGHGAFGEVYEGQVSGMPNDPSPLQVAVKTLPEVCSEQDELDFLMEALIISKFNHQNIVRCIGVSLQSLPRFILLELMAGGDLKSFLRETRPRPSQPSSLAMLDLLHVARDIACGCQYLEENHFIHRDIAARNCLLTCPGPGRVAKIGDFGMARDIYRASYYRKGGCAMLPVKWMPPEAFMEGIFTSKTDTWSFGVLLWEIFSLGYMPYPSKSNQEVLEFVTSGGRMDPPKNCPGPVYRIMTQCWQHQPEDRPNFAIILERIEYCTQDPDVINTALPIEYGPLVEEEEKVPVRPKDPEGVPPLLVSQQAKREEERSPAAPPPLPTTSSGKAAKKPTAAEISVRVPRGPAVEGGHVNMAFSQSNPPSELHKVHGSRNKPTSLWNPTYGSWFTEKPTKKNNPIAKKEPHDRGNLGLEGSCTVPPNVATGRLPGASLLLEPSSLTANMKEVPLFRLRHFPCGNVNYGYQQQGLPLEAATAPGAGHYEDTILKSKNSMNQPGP
SMILES,inhibition [1] [%],inhibition [2] [%],inhibition [3] [%],inhibition [4] [%],inhibition [5] [%],inhibition [6] [%],inhibition [7] [%],inhibition [8] [%],inhibition [9] [%],inhibition [10] [%],inhibition [11] [%],inhibition [12] [%],inhibition [13] [%],inhibition [14] [%],inhibition [15] [%],inhibition [16] [%],inhibition [17] [%],inhibition [18] [%],inhibition [19] [%],inhibition [20] [%]
CCCN1CCCC(c2ccc(Nc3nc(Nc4cc(F)ccc4C(N)=O)c4cc[nH]c4n3)c(OC)c2)C1 (stereo not given),12.1,4.98,9.67,3.75,9.3,98.2,86.3,2.38,3.99,9.62,57.4,2.11,6.81,5.67,5.71,18.1,67.8,0.49,-1.31,2.66
NS(=O)(=O)c1ccc(N/N=C2\C(=O)Nc3ccc(Cl)cc32)cc1,11.8,1.42,11.1,2.16,10.6,1.16,5.53,5.17,11.6,-1.64,-3.81,2.51,6.13,-0.25,4.68,2.27,5.96,0.31,0.56,4.9
CC(C)c1ccc2c(c1)NC(=O)/C2=N/Nc1ccc(S(N)(=O)=O)cc1,6.52,4.59,28.8,6.22,32.8,-0.35,2.81,3.65,25.7,-0.26,0.13,1.27,14,0.14,6.03,0.98,1.26,-0.25,0.07,-1.01
Oc1cccc(-c2nc(-c3ccccc3)[nH]c2-c2ccncc2)c1,8.47,11.9,44.9,8.48,43.3,3.1,4.75,13.2,50.8,-4.03,-0.19,2.99,8.82,7.29,8.97,13,55.4,2.03,2.36,6.74
NS(=O)(=O)c1ccc(NC=C2C(=O)Nc3ccc4ncsc4c32)cc1,61.6,10.6,48.7,7.95,44.8,7.33,32.2,5.56,31.4,-4.15,42.4,8.34,58.3,6.93,13.8,3.25,8.92,0.4,3.74,2.77
[O-][S+]1CCN(Cc2ccc(-c3ccc4ncnc(Nc5ccc(OCc6ccccc6)c(Cl)c5)c4c3)o2)CC1,1.03,0.95,2.06,2.3,4.26,2.04,8.58,1.82,3.39,-2.39,0.46,-0.34,6.7,0.31,2.05,0.38,11,-1.44,-0.83,-0.03
NS(=O)(=O)c1cccc(Nc2cc(-c3ccc(F)cc3)n[nH]2)c1,9,4.2,17,3.39,12.4,1.3,2.54,3.38,9.78,-0.57,-3.83,2.05,6.41,-2.37,4.82,1.68,3.52,0.73,0.11,4.6
COC(=O)c1ccc2c(c1)C(=Cc1cc(Br)c(O)c(Br)c1)C(=O)N2,2.87,2.56,15.9,7.83,21.2,5.2,15,5.66,15.4,-5.02,-4.28,3.19,11.6,3.04,7.64,2.4,6.95,-1.29,0.81,-0.27
Cc1cc(Cl)cc2c1NC(=O)C2=NNc1ccc(S(N)(=O)=O)cc1,4.99,3.5,6.19,2.11,7.99,0.72,1.88,3.13,7.59,-3.23,-2.47,1.98,1.63,3.4,2.55,-0.72,1.77,2.48,0.33,-0.78
COC(=O)c1cncc(/C=C/c2c(C)cc(O)cc2C)c1,5.95,13.9,60.9,11,62.9,2.92,4.4,12.5,57.4,-3.94,-5.3,3.73,13.6,4.1,29.6,11.4,50.2,1.9,2.92,4.04
COc1cccc(-n2ncc3c(N/N=C/c4ccc(S(C)(=O)=O)cc4)ncnc32)c1,87,86.2,94.7,62,73,-3.22,-1.6,45.4,61.7,-1.8,1.34,7.91,38.4,10.1,30.7,6.33,26.8,-4.35,-3.39,5.8
Cc1cc(O)cc(C)c1/C=C/c1cncc(C(=O)N(C)C)c1,1.49,2.53,14.2,6.26,17.9,1.7,3.57,4.85,12,-0.49,3.27,2.94,3.78,-2.2,5.69,2.85,6.32,1.28,1.08,4.08
Nc1ccc(C#Cc2cncnc2Nc2ccc(OCc3cccc(F)c3)c(Cl)c2)cc1,1.84,1.89,2.12,3.72,4,3.7,3.34,3.43,4.12,-4.2,-3.04,2.28,3.41,4.02,2.63,0.17,4.63,-0.24,1.11,-1.23
